Assays:
[1] = target: 5'-AMP-activated protein kinase catalytic subunit alpha-2 (Homo sapiens) (UniProt P54646); conditions: at 1 µM
[2] = target: T1, NUAK family SNF1-like kinase 1 (Homo sapiens) (UniProt O60285); conditions: at 0.1 µM
T1 sequence (whole entry): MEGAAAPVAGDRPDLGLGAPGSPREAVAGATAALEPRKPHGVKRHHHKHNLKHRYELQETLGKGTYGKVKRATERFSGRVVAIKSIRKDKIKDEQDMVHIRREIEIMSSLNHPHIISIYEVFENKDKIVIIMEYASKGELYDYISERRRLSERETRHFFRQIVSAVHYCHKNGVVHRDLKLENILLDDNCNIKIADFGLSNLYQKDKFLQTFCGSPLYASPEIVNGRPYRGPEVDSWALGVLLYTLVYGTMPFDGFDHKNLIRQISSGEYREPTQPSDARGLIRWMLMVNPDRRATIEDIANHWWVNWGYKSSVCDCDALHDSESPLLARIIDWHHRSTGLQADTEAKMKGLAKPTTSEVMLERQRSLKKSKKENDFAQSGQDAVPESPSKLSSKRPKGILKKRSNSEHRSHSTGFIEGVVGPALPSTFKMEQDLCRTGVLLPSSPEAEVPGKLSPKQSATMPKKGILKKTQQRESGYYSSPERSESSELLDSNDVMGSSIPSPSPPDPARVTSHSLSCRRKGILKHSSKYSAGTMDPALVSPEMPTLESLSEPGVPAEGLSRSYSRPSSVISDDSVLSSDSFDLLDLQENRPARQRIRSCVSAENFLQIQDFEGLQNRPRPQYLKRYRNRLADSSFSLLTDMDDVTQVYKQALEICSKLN

[3] = target: T1, NUAK family SNF1-like kinase 1 (Homo sapiens); conditions: at 1 µM
[4] = target: T2, Serine/threonine-protein kinase BRSK1 (Homo sapiens) (UniProt Q8TDC3); conditions: at 0.1 µM
T2 sequence (whole entry): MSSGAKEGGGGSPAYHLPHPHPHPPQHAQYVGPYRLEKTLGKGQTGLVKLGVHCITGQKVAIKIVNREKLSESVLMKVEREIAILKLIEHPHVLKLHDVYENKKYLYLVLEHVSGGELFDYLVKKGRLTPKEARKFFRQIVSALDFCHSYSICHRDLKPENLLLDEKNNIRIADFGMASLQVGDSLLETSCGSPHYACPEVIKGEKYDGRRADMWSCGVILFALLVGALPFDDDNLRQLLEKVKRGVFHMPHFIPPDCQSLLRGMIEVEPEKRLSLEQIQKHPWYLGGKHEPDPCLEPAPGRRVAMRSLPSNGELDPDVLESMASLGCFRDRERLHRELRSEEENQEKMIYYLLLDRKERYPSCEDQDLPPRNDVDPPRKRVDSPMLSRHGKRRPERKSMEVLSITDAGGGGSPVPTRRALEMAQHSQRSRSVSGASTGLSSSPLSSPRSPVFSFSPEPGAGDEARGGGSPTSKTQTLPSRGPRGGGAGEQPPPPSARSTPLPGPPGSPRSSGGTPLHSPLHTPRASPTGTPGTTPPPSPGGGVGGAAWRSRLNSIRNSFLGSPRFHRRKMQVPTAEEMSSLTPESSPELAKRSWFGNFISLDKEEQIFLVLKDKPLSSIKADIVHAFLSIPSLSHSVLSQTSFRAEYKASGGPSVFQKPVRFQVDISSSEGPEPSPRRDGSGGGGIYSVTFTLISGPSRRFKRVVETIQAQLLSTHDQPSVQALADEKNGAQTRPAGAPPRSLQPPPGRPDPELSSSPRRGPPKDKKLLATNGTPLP

[5] = target: T2, Serine/threonine-protein kinase BRSK1 (Homo sapiens); conditions: at 1 µM
[6] = target: T3, Serine/threonine-protein kinase BRSK2 (Homo sapiens) (UniProt Q8IWQ3); conditions: at 0.1 µM
T3 sequence (whole entry): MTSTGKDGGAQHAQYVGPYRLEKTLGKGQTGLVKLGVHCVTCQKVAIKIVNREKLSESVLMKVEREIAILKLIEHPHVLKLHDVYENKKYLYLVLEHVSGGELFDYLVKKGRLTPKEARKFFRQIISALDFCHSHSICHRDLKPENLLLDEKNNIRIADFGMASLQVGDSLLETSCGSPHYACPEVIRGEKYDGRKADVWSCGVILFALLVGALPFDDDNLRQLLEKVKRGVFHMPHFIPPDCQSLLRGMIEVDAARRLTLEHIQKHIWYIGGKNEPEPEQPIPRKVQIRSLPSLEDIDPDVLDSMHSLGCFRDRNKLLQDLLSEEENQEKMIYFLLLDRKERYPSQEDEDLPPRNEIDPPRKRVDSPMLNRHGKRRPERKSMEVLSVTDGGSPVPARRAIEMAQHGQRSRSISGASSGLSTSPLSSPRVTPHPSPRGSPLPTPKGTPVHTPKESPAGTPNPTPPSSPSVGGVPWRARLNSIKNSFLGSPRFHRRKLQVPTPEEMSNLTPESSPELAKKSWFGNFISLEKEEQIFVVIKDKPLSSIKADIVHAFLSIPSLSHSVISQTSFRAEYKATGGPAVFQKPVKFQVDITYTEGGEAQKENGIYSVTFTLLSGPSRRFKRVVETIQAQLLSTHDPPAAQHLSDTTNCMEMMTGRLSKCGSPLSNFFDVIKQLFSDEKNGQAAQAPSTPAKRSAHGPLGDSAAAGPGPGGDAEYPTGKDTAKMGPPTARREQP

[7] = target: T3, Serine/threonine-protein kinase BRSK2 (Homo sapiens); conditions: at 1 µM
[8] = target: Calcium/calmodulin-dependent protein kinase type 1D (Homo sapiens) (UniProt Q8IU85); conditions: at 0.1 µM
Calcium/calmodulin-dependent protein kinase type 1D (Homo sapiens), sequence (Q8IU85 whole entry, looked up): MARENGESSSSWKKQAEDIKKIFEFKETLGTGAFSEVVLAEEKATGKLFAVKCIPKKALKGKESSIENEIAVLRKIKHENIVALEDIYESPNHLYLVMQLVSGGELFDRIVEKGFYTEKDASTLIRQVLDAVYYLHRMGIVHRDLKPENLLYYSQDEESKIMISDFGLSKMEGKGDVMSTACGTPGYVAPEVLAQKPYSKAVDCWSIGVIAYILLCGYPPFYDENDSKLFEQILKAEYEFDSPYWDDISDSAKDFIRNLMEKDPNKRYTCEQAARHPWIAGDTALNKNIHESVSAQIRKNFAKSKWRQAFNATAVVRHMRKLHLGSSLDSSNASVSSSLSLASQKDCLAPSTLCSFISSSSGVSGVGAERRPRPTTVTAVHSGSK

[9] = target: Calcium/calmodulin-dependent protein kinase type 1D (Homo sapiens) (UniProt Q8IU85); conditions: at 1 µM
[10] = target: Calcium/calmodulin-dependent protein kinase type II subunit alpha (Homo sapiens) (UniProt Q9UQM7); conditions: at 0.1 µM;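 further: reported values are averages (mean inhibition of CAMK2A)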
Calcium/calmodulin-dependent protein kinase type II subunit alpha (Homo sapiens), sequence (Q9UQM7 whole entry): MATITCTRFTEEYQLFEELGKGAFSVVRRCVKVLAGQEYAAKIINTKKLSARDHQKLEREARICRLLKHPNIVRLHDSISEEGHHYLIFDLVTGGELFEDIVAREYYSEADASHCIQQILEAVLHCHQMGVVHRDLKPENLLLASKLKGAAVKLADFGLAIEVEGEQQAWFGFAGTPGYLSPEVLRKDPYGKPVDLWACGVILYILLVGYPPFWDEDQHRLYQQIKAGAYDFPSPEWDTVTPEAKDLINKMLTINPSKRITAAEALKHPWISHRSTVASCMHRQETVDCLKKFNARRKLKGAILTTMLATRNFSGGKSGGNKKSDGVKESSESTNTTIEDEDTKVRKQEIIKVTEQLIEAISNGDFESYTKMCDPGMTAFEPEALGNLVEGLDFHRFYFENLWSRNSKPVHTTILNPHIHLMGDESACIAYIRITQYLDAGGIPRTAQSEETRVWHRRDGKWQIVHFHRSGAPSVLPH

5'-AMP-activated protein kinase catalytic subunit alpha-2 (Homo sapiens), sequence (P54646 whole entry, looked up): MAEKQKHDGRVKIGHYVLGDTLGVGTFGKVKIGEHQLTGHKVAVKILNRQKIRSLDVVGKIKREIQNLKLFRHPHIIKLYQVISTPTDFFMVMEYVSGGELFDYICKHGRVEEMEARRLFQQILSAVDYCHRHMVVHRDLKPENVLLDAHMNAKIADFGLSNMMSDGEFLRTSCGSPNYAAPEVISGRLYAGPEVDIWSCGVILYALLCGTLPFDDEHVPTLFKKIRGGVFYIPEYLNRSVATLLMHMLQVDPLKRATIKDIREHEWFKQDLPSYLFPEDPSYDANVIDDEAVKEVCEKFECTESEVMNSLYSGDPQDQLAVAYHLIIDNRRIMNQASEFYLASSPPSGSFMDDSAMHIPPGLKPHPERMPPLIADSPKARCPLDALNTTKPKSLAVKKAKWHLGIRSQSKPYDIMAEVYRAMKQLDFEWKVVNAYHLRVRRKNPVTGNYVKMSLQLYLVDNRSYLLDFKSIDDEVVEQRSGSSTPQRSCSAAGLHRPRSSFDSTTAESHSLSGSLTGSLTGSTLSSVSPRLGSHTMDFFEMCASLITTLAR

For O=C1NC(=O)C(N2CCc3ccccc32)=C1c1ccc(Cl)cc1, the inhibition [1] was 5.78%, the inhibition [2] was 4.44% and the inhibition [3] was 7.39%. For the same molecule, the inhibition [4] was 3.67%, the inhibition [5] was 5.07% and the inhibition [6] was 2.92%. For the same molecule, the inhibition [7] was 3.2%, the inhibition [8] was 0.76% and the inhibition [9] was 1.55%. The inhibition [10] was 4.4%.
COc1cc2ncn(-c3cc(O[C@@H](C)c4ccccc4Cl)c(C(N)=O)s3)c2cc1OC gave an inhibition [1] of 5.06%, an inhibition [2] of 3.52% and an inhibition [3] of 22.4%. For the same molecule, the inhibition [4] was 8.66%, the inhibition [5] was 44% and the inhibition [6] was 19.4%. It also gave an inhibition [7] of 58.9%, an inhibition [8] of 1.43% and an inhibition [9] of 1.53%. It also gave an inhibition [10] of 1.15%.
CC(=O)Nc1cccc(C#Cc2cncnc2Nc2ccc(OCc3cccc(F)c3)c(Cl)c2)n1 showed an inhibition [1] of -0.66%, an inhibition [2] of 2.57% and an inhibition [3] of 1.97%. The inhibition [4] was -1.43%, the inhibition [5] was 5.34% and the inhibition [6] was 1.19%. For the same molecule, the inhibition [7] was 5.79%, the inhibition [8] was 0.41% and the inhibition [9] was 0.25%. For the same molecule, the inhibition [10] was 0.69%.
Work on Cc1cc(O)cc(C)c1/C=C/c1cncc(-c2nn[nH]n2)c1 yielded an inhibition [1] of 4.51%, an inhibition [2] of 3.07% and an inhibition [3] of 5.08%. The inhibition [4] was 3.46%, the inhibition [5] was 19.2% and the inhibition [6] was 2.49%. It also gave an inhibition [7] of 13.2%, an inhibition [8] of 0.18% and an inhibition [9] of -0.55%. The inhibition [10] was 6.31%.
COc1cc(C=NNc2ncnc3c2cnn3-c2ccccc2)ccc1O gave an inhibition [1] of 6.79%, an inhibition [2] of 16.1% and an inhibition [3] of 57.3%. For the same molecule, the inhibition [4] was 8.76%, the inhibition [5] was 40.1% and the inhibition [6] was 10.3%. It also gave an inhibition [7] of 43.5%, an inhibition [8] of 0.83% and an inhibition [9] of 2.96%. For the same molecule, the inhibition [10] was 3.14%.
For CS(=O)(=O)CCNCc1ccc(-c2ccc3ncnc(Nc4ccc(OCc5ccccc5)c(Cl)c4)c3c2)o1, the inhibition [1] was 0.49%, the inhibition [2] was 0.49% and the inhibition [3] was 1.58%. It also gave an inhibition [4] of 0.43%, an inhibition [5] of -0.39% and an inhibition [6] of 0.27%. The inhibition [7] was 2.32%, the inhibition [8] was -0.75% and the inhibition [9] was 1.29%. For the same molecule, the inhibition [10] was -1.33%.
With c1cnn2ncc(-c3ccnc(Nc4ccc5c(c4)OCCO5)n3)c2c1 the inhibition [1] was 12.6%, the inhibition [2] was 52.8% and the inhibition [3] was 83.2%. It also gave an inhibition [4] of 0.46%, an inhibition [5] of 6.78% and an inhibition [6] of 2.51%. For the same molecule, the inhibition [7] was 9.28%, the inhibition [8] was 1.5% and the inhibition [9] was 5.85%. It also gave an inhibition [10] of 5.45%.
Work on CS(=O)(=O)CCNCc1nc(-c2ccc3ncnc(Nc4ccc(F)c(Cl)c4)c3c2)cs1 yielded an inhibition [1] of 1.32%, an inhibition [2] of 2.92% and an inhibition [3] of 2%. For the same molecule, the inhibition [4] was 0.92%, the inhibition [5] was 1.59% and the inhibition [6] was 2.32%. For the same molecule, the inhibition [7] was 6.52%, the inhibition [8] was 1.26% and the inhibition [9] was 1.23%. The inhibition [10] was 5.16%.
CCn1c(-c2nonc2N)nc2ccncc21 was tested, and the inhibition [1] was 4.28%, the inhibition [2] was 1.84% and the inhibition [3] was 4.31%. It also gave an inhibition [4] of 1.52%, an inhibition [5] of 2.23% and an inhibition [6] of 1.34%. It also gave an inhibition [7] of 0.91%, an inhibition [8] of 1.15% and an inhibition [9] of 1.59%. The inhibition [10] was 3.93%.
O=C1NC(=O)C(c2ccc(Cl)cc2)=C1Nc1ccc(Cl)c(C(=O)O)c1 showed an inhibition [1] of -0.57%, an inhibition [2] of 1.82% and an inhibition [3] of 3.54%. It also gave an inhibition [4] of -0.49%, an inhibition [5] of 0.55% and an inhibition [6] of 0.35%. For the same molecule, the inhibition [7] was -1.78%, the inhibition [8] was -0.66% and the inhibition [9] was 4.19%. For the same molecule, the inhibition [10] was -2.83%.
In the case of COc1cc2c(cc1Nc1nc(N3CCc4ccccc43)c3cc[nH]c3n1)N(C(=O)CN(C)C)CC2, the inhibition [1] is reported as 3.8%, the inhibition [2] is reported as 4.37% and the inhibition [3] is reported as -4.13%. It also gave an inhibition [4] of 2.17%, an inhibition [5] of 0.61% and an inhibition [6] of 0.98%. It also gave an inhibition [7] of 1.3%, an inhibition [8] of 0.34% and an inhibition [9] of 2.58%. For the same molecule, the inhibition [10] was 3.95%.
For COc1ccc2cc(-c3c(-c4ccncc4)nc(-c4ccc([S+](C)[O-])cc4)n3C)ccc2c1 (stereo not given), the inhibition [1] was 3.34%, the inhibition [2] was 1.01% and the inhibition [3] was 2.13%. It also gave an inhibition [4] of 1.67%, an inhibition [5] of 3.16% and an inhibition [6] of 1.67%. It also gave an inhibition [7] of 0.66%, an inhibition [8] of -0.09% and an inhibition [9] of 0.68%. The inhibition [10] was 3.34%.
Molecule NS(=O)(=O)c1ccc(N/N=C2\C(=O)Nc3ccc(C(=O)NCCc4c[nH]cn4)cc32)cc1 has an inhibition [1] of 63.6%, an inhibition [2] of 54.2% and an inhibition [3] of 83.5%. For the same molecule, the inhibition [4] was 21.6%, the inhibition [5] was 63.5% and the inhibition [6] was 34.6%. For the same molecule, the inhibition [7] was 74.9%, the inhibition [8] was 1.24% and the inhibition [9] was 3.93%. The inhibition [10] was 5.62%.
Work on Nc1nc(-c2ccccn2)c(-c2ccc3ncccc3n2)s1 yielded an inhibition [1] of 3.76%, an inhibition [2] of 4.24% and an inhibition [3] of 5.19%. For the same molecule, the inhibition [4] was -0.41%, the inhibition [5] was 2.4% and the inhibition [6] was 0.9%. The inhibition [7] was 3.83%, the inhibition [8] was -0.97% and the inhibition [9] was 0.3%. It also gave an inhibition [10] of 1.9%.
With Cc1nn(C)c2cc(N(C)c3ccnc(Nc4cccc(S(N)(=O)=O)c4)n3)ccc12 the inhibition [1] was 3.54%, the inhibition [2] was 20.6% and the inhibition [3] was 64.2%. The inhibition [4] was 1.45%, the inhibition [5] was 0.63% and the inhibition [6] was 0.72%. The inhibition [7] was 4.4%, the inhibition [8] was 0.85% and the inhibition [9] was 3.14%. It also gave an inhibition [10] of 1.6%.
Work on CCn1c(-c2nonc2N)nc2cncc(C(=O)N3CC[C@H](N)C3)c21 yielded an inhibition [1] of 6.01%, an inhibition [2] of 0.02% and an inhibition [3] of 0.59%. The inhibition [4] was 1.37%, the inhibition [5] was 2.48% and the inhibition [6] was 0.94%. For the same molecule, the inhibition [7] was 6.07%, the inhibition [8] was 1.79% and the inhibition [9] was 0.54%. For the same molecule, the inhibition [10] was 3.71%.
CCc1cccc(NC(=O)Nc2ccc(Oc3ccc4nc(NC(=O)OC)[nH]c4c3)cc2)c1 was tested, and the inhibition [1] was -0.72%, the inhibition [2] was 1.37% and the inhibition [3] was 4.18%. For the same molecule, the inhibition [4] was 0.6%, the inhibition [5] was 0.32% and the inhibition [6] was 3.12%. It also gave an inhibition [7] of 5.96%, an inhibition [8] of 0.1% and an inhibition [9] of 1.18%. The inhibition [10] was 4.24%.

From ChEMBL document CHEMBL1961873, “Compounds: GSK PKIS; Assays: Nanosyn kinase panel” (2012)
